# Test results reported in PubChem BioAssay (NCATS).
# Results filed as inconclusive are left out. Where a call stands in place of a potency, no number is given. Unmarked numbers belong to inactive results. The source made the active and inactive calls. Calls follow the shape of the dose curve; as a rule, active = well fitted curve in the direction sought with a large enough effect; inconclusive = small, poorly fitted or top-dose-only effect, or another doubt; inactive = no such curve, though single readings can be large; an effect the other way counts as inactive or inconclusive. *1 amine or outer side, *2 acyl side, *3 side chain or, on linkers, in order; H or OH if unused. Where a SMILES comes first, the peptide text is derived from it. Bridges are numbered along the chain shown (N, C = ends). [ ]: non-standard residue; d: D form. The star is where a group is joined. ξ: configuration not given here. X10 = NC1=NCCC(C(N[*:1])C(=O)[*:2])N1; ΔAla(3-NHCONH2) = NC(=O)NC=C(N)C(=O)O; ξβ3hOrn = NCCCC(N)CC(=O)*; Dap = NC[CH](N)C(=O)O
# Columns and labels:
# [1] = qHTS of pediatric cancer cell lines to identify multiple opportunities for drug repurposing: Primary screen for SK-N-SH cells (AID 1347098);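 also: DMSO served as neutral control and bortezomib at 2.3 µM as positive control; nearly all actives have a fitted effect of over 65% in size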
# Summary of the method: (§1)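 Cells (500-1,000/well) rested 5 h, then received compounds for 48 h; metabolically active cells were measured by CellTiter-Glo luminescence. Final concentrations spanned up to 46 µM (MIPE, 11-point) or 0.59 nM-46 µM (NPC, 8-point) in primary screens, 11-point in follow-ups.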
# [2] = qHTS of pediatric cancer cell lines to identify multiple opportunities for drug repurposing: Primary screen for LAN-5 cells (AID 1347100); also: potency is read from the fitted curve at half-maximal effect
# Summary of the method: (§2)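 Cells (500-1,000/well) in growth media were settled 5 h at 37 degrees C, then given compounds for 48 h. Viability was read as CellTiter-Glo luminescence. Primary runs used MIPE at 11 points (0.78 nM-46 µM) and NPC at 8 points (0.59 nM-46 µM); follow-ups used 11 points.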
# [3] = qHTS of pediatric cancer cell lines to identify multiple opportunities for drug repurposing: Primary screen for BT-12 cells (AID 1347101); also: nearly all actives have a fitted effect of over 25% in size
# Summary of the method: as §1
# [4] = qHTS of pediatric cancer cell lines to identify multiple opportunities for drug repurposing: Primary screen for Rh18 cells (AID 1347102); also: nearly all actives have a fitted effect of over 65% in size
# Summary of the method: as §2
# [5] = qHTS of pediatric cancer cell lines to identify multiple opportunities for drug repurposing: Primary screen for OHS-50 cells (AID 1347103); also: nearly all actives have a fitted effect of over 40% in size
# Summary of the method: as §1
# [6] = qHTS of pediatric cancer cell lines to identify multiple opportunities for drug repurposing: Primary screen for RD cells (AID 1347104); also: nearly all actives have a fitted effect of over 55% in size
# Summary of the method: (§3)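 Plated cells (500-1,000 per well, growth media) were allowed to settle for 5 hours, treated with compound dilutions for 48 hours, then lysed with CellTiter-Glo for 15 min at room temperature before luminescence reading.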
# [7] = qHTS of pediatric cancer cell lines to identify multiple opportunities for drug repurposing: Primary screen for MG 63 (6-TG R) cells (AID 1347105); also: nearly all actives have a fitted effect of over 50% in size
# Summary of the method: as §3
# [8] = qHTS of pediatric cancer cell lines to identify multiple opportunities for drug repurposing: Primary screen for control Hh wild type fibroblast cells (AID 1347106);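 also: series mostly up to about 46 µM; a drop in luminescence marks cytotoxicity and a rise apparent proliferation; nearly all actives have a fitted effect of over 55% in size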
# Summary of the method: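 Viability after 48 h compound treatment at 37C, 500-1,000 cells/well, read as ATP luminescence with CellTiter-Glo. Primary screens used 11-point (MIPE, 0.78 nM-46 µM) or 8-point (NPC, 0.59 nM-46 µM) final concentrations; follow-up screens used 11-point dilutions.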
# [9] = qHTS of pediatric cancer cell lines to identify multiple opportunities for drug repurposing: Primary screen for Rh30 cells (AID 1347107); also: series mostly up to about 46 µM; nearly all actives have a fitted effect of over 75% in size
# Summary of the method: as §2
# [10] = qHTS of pediatric cancer cell lines to identify multiple opportunities for drug repurposing: Confirmatory screen for A673 cells (AID 1347110);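 also: cells exposed to compound for 48 h before the viability read; nearly all actives have a fitted effect of over 65% in size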
# Summary of the method: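 Concentration-response curves came straight from titrations: 11 points (0.78 nM to 46 µM) for MIPE and several concentrations (0.59 nM to 46 µM) for NPC in primary, 11 points in follow-up. Readout: ATP luminescence at 48 h.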
# [11] = qHTS of pediatric cancer cell lines to identify multiple opportunities for drug repurposing: Confirmatory screen for LAN-5 cells (AID 1347113); also: nearly all actives have a fitted effect of over 65% in size; also: potency is read from the fitted curve at half-maximal effect
# Summary of the method: as §2
# [12] = qHTS of pediatric cancer cell lines to identify multiple opportunities for drug repurposing: Confirmatory screen for DAOY cells (AID 1347114); also: nearly all actives have a fitted effect of over 65% in size
# Summary of the method: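 Viability measured as metabolically active cells via CellTiter-Glo luminescence following 48 hours of compound exposure, 11-point dilutions in confirmatory testing. 500-1,000 cells/well plated 5 hours before dosing; controls were DMSO and 2.3 µM bortezomib.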
# [13] = qHTS of pediatric cancer cell lines to identify multiple opportunities for drug repurposing: Confirmatory screen for NB-EBc1 cells (AID 1347115);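 also: cells exposed to compound for 48 h before the viability read; nearly all actives have a fitted effect of over 45% in size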
# Summary of the method: as §2
# [14] = qHTS of pediatric cancer cell lines to identify multiple opportunities for drug repurposing: Confirmatory screen for TC32 cells (AID 1347118); also: potency is read from the fitted curve at half-maximal effect
# Summary of the method: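 Measured quantity: luminescence from CellTiter-Glo, reflecting metabolically active TC32 cells following 48 h of compound. Curves came straight from multi-point titrations, with 8 or 11 points in primary and 11 in confirmatory screening.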
# [15] = qHTS of pediatric cancer cell lines to identify multiple opportunities for drug repurposing: Primary screen for Rh41 cells (AID 1347108);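 also: series mostly up to about 46 µM; luminescence drop marks cytotoxic hits; nearly all actives have a fitted effect of over 70% in size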
# Summary of the method: as §3
# [16] = qHTS of pediatric cancer cell lines to identify multiple opportunities for drug repurposing: Confirmatory screen for SK-N-MC cells (AID 1347111);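 also: potency is read from the fitted curve at half-maximal effect; cells exposed to compound for 48 h before the readout; nearly all actives have a fitted effect of over 70% in size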
# Summary of the method: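 Metabolically active cells were quantified by ATP-dependent luminescence (CellTiter-Glo, 15 min at room temperature) following 48 h treatment. Cells had been plated at 500-1,000 per well and settled for 5 h beforehand.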
# [17] = qHTS of pediatric cancer cell lines to identify multiple opportunities for drug repurposing: Confirmatory screen for BT-12 cells (AID 1347112); also: nearly all actives have a fitted effect of over 55% in size; also: potency is read from the fitted curve at half-maximal effect
# Summary of the method: as §2
# [18] = qHTS of pediatric cancer cell lines to identify multiple opportunities for drug repurposing: Confirmatory screen for BT-37 cells (AID 1347117); also: nearly all actives have a fitted effect of over 55% in size; also: potency is read from the fitted curve at half-maximal effect
# Summary of the method: as §2
# [19] = qHTS of pediatric cancer cell lines to identify multiple opportunities for drug repurposing: Confirmatory screen for MG 63 (6-TG R) cells (AID 1347119); also: nearly all actives have a fitted effect of over 55% in size; also: potency is read from the fitted curve at half-maximal effect
# Summary of the method: as §2
smiles,measurement,setting,value
COc1cc(/C=C/C(N)=O)cc(OC)c1OC,Potency,[1],inactive
same,Potency,[2],inactive
same,Potency,[3],inactive
same,Potency,[4],inactive
same,Potency,[5],inactive
same,Potency,[6],inactive
same,Potency,[7],inactive
same,Potency,[8],inactive
same,Potency,[9],inactive
same,Potency,[10],inactive
same,Potency,[11],inactive
same,Potency,[12],inactive
same,Potency,[13],inactive
same,Potency,[14],inactive
NCCCC(N)CC(=O)NCC1NC(=O)C(CO)NC(=O)C(N)CNC(=O)C(C2CCN=C(N)N2)NC(=O)C(=CNC(N)=O)NC1=O (stereo not drawn) (H-[Dap]S[Dap](ξβ3hOrn)[ΔAla(3-NHCONH2)][X10]; lactam 1-C; configuration not given here),"activity change, negative = cytotoxic",[1],-4.49% [at 0.741 µM]
same,"activity change, negative = cytotoxic",[2],6.67% [at 0.597 µM]
same,"activity change, negative = cytotoxic",[3],5.9% [at 0.745 µM]
same,"activity change, negative = cytotoxic",[4],6.67% [at 0.597 µM]
same,"activity change, negative = cytotoxic",[5],13.9% [at 0.73 µM]
same,"activity change, negative = cytotoxic",[6],2.79% [at 0.597 µM]
same,"activity change, negative = cytotoxic",[7],-12% [at 0.597 µM]
same,"activity change, negative = cytotoxic",[8],5.88% [at 0.597 µM]
same,"activity change, negative = cytotoxic",[9],22.4% [at 0.597 µM]
same,"activity change, negative = cytotoxic",[15],17.6% [at 0.597 µM]
CCc1cc(S(=O)(=O)O)c2cc(C(C)C)cccc1-2,Potency,[1],inactive
same,Potency,[2],inactive
same,Potency,[3],inactive
same,Potency,[4],inactive
same,Potency,[5],inactive
same,Potency,[6],inactive
same,Potency,[7],inactive
same,Potency,[8],inactive
same,Potency,[9],inactive
same,Potency,[15],inactive
CCOC(=O)OCC/C(SC(=O)OCC)=C(\C)N(C=O)Cc1cnc(C)nc1N,Potency,[1],inactive
same,Potency,[2],inactive
same,Potency,[3],inactive
same,Potency,[4],inactive
same,Potency,[5],inactive
same,Potency,[6],inactive
same,Potency,[7],inactive
same,Potency,[8],inactive
same,Potency,[9],inactive
same,Potency,[15],inactive
COc1ccc(/C(C)=C/C(=O)O)c(OC)c1,Potency,[1],inactive
same,Potency,[2],inactive
same,Potency,[3],inactive
same,Potency,[4],inactive
same,Potency,[5],inactive
same,Potency,[6],inactive
same,Potency,[7],inactive
same,Potency,[8],inactive
same,Potency,[9],inactive
same,Potency,[15],inactive
CCOC(=O)C(=O)CCc1ccccc1,Potency,[1],inactive
same,Potency,[2],inactive
same,Potency,[3],inactive
same,Potency,[4],inactive
same,Potency,[5],inactive
same,Potency,[6],inactive
same,Potency,[7],inactive
same,Potency,[8],inactive
same,Potency,[9],inactive
same,Potency,[15],inactive
COCCc1ccccn1,Potency,[1],inactive
same,Potency,[2],inactive
same,Potency,[3],inactive
same,Potency,[5],inactive
same,Potency,[6],inactive
same,Potency,[7],inactive
same,Potency,[8],inactive
same,Potency,[9],inactive
same,Potency,[15],inactive
Cc1ccc(/C=N/n2c(-c3ccccc3)csc2=S)cc1,Potency,[1],inactive
same,Potency,[2],inactive
same,Potency,[4],inactive
same,Potency,[6],inactive
same,Potency,[7],inactive
same,Potency,[9],inactive
CCN(CC)CC(=O)Oc1ccc(NC(C)=O)cc1,Potency,[1],inactive
same,Potency,[2],inactive
same,Potency,[3],inactive
same,Potency,[4],inactive
same,Potency,[5],inactive
same,Potency,[6],inactive
same,Potency,[7],inactive
same,Potency,[8],inactive
same,Potency,[9],inactive
same,Potency,[15],inactive
NC(=O)NS(=O)(=O)c1ccc(Cl)cc1,Potency,[1],inactive
same,Potency,[2],inactive
same,Potency,[3],inactive
same,Potency,[4],inactive
same,Potency,[5],inactive
same,Potency,[6],inactive
same,Potency,[7],inactive
same,Potency,[8],inactive
same,Potency,[9],inactive
same,Potency,[15],inactive
C[C@]12CCC(=O)C=C1CC[C@@H]1[C@@H]2[C@@H](O)C[C@@]2(C)[C@H]1CC[C@]2(O)C(=O)COC(=O)CCC(=O)O,Potency,[1],inactive
same,Potency,[2],inactive
same,Potency,[3],inactive
same,Potency,[5],inactive
same,Potency,[6],inactive
same,Potency,[7],inactive
same,Potency,[9],inactive
same,Potency,[15],inactive
same,Potency,[10],inactive
same,Potency,[16],18.5 µM (active)
same,Potency,[17],inactive
same,Potency,[11],inactive
same,Potency,[12],inactive
same,Potency,[18],inactive
same,Potency,[19],inactive
Cc1ncc(CO)c(CO)c1O,Potency,[1],inactive
same,Potency,[2],inactive
same,Potency,[3],inactive
same,Potency,[4],inactive
same,Potency,[5],inactive
same,Potency,[6],inactive
same,Potency,[7],inactive
same,Potency,[8],inactive
same,Potency,[9],inactive
same,Potency,[15],inactive
O=C(O)[C@@H](O)[C@H](O)[C@H](O)[C@@H](O)C(=O)O,Potency,[1],inactive
same,Potency,[2],inactive
same,Potency,[3],inactive
same,Potency,[4],inactive
same,Potency,[5],inactive
same,Potency,[6],inactive
same,Potency,[7],inactive
same,Potency,[8],inactive
same,Potency,[9],inactive
same,Potency,[15],inactive
CCOC(=O)CN1CCCC1=O,Potency,[1],inactive
same,Potency,[2],inactive
same,Potency,[3],inactive
same,Potency,[5],inactive
same,Potency,[6],inactive
same,Potency,[7],inactive
same,Potency,[8],inactive
same,Potency,[9],inactive
same,Potency,[15],inactive
CC1(C)O[C@@H]2C[C@H]3[C@@H]4CCC5=CC(=O)C=C[C@]5(C)[C@@]4(F)[C@@H](O)C[C@]3(C)[C@]2(C(=O)CO)O1,Potency,[1],inactive
same,Potency,[2],inactive
same,Potency,[3],inactive
same,Potency,[5],inactive
same,Potency,[6],inactive
same,Potency,[7],inactive
same,Potency,[8],inactive
same,Potency,[9],inactive
same,Potency,[15],inactive
Nc1ccc(O)cc1,Potency,[1],inactive
same,Potency,[2],15 µM (active)
same,Potency,[3],inactive
same,Potency,[4],inactive
same,Potency,[5],inactive
same,Potency,[6],inactive
same,Potency,[7],inactive
same,Potency,[8],inactive
same,Potency,[9],inactive
same,Potency,[15],inactive
O=C1OC2(c3ccccc31)c1cc(I)c(O)c(I)c1Oc1c2cc(I)c(O)c1I,Potency,[1],inactive
same,Potency,[2],inactive
same,Potency,[6],inactive
same,Potency,[7],inactive
same,Potency,[8],inactive
same,Potency,[15],inactive
CCCCC(=O)OCC(=O)[C@H]1[C@H](C)C[C@H]2[C@@H]3C[C@H](F)C4=CC(=O)C=C[C@]4(C)[C@@]3(F)[C@@H](O)C[C@@]21C,Potency,[1],inactive
same,Potency,[2],inactive
same,Potency,[3],inactive
same,Potency,[4],inactive
same,Potency,[6],inactive
same,Potency,[7],inactive
same,Potency,[8],inactive
same,Potency,[9],inactive
same,Potency,[16],10.4 µM (active)
same,Potency,[17],14.7 µM (active)
same,Potency,[11],23.3 µM (active)
same,Potency,[12],inactive
same,Potency,[18],20.8 µM (active)
same,Potency,[14],16.5 µM (active)
same,Potency,[19],18.5 µM (active)
Nc1ncnc2c1ncn2Cc1c(F)cccc1Cl,Potency,[1],inactive
same,Potency,[2],inactive
same,Potency,[3],inactive
same,Potency,[4],inactive
same,Potency,[5],inactive
same,Potency,[6],inactive
same,Potency,[7],inactive
same,Potency,[8],inactive
same,Potency,[9],inactive
same,Potency,[15],inactive
